SMILES strings stand for the structures. Values joined by “and” are separate entries in the source; they are usually repeats but may differ in a detail not shown here. Equal values may be shown once. Active and inactive are the calls of the source. The calls were made as follows: active = hit-call score of the fitted dose curve at least 0.9, where 1 is the maximum; inactive = score below 0.9.

Read-out in this assay: Interleukin 17F (IL17F), IL17F (gene 112744)
Kind of assay: BSK_BT_xIL17F: BioMAP Diversity Plus: BT Assay for Interleukin 17F (IL17F) Biomarker Activity (AID 2284243). To be noted: primary human B cells with PBMC. As for the experimental part:
BSK_BT is a cell-based, multiplexed-readout assay that uses B cell and peripheral blood mononuclear cells, a human vascular primary cell co-culture, with measurements taken at 24 hours after chemical dosing in a microplate: 96-well plate.BSK_BT_xIL17F is an assay component measured in the BSK_BT assay. It measures secreted IL-17F related to regulation of gene expression using LumineX xMAP technology.Data from the assay component BSK_BT_xIL17F was analyzed at the endpoint, BSK_BT_xIL17F, in the positive analysis fitting direction relative to DMSO as the negative control and baseline of activity. Using a type of cytokine quantitation reporter, gain or loss-of-signal activity can be used to understand protein changes. To generalize the intended target to other relatable targets, this assay endpoint is annotated to the 'cytokine' intended target family, where the subfamily is 'interleukins'.
The levels of cell surface (or secreted, indicated by the prefix "s") biomarker endpoints were measured by ELISA. Overt cytotoxicity to cells in confluent adherent cultures (all systems other than the BT system) was assessed by measuring total protein levels using sulforhodamine B (SRB) staining in parallel cultures at the time of biomarker measurements, indicated as SRB endpoints. For proliferation assays for adherent cell types, individual cell types are cultured at sub-confluence and relative cell numbers quantified by SRB staining at time points optimized for each system (48 h: 3C and CASM3C systems; 72 h: BT and HDF3CGF systems; 96 h: SAg system). SRB was performed by staining cells with 0.1% SRB after fixation with 10% TCA and reading wells at 560 nm.Viability and proliferation of PBMC (T cells) was quantified by Alamar Blue reduction for the SAg and BT systems. For PBMC viability (referred to as PBMC Cytotoxicity within the assay endpoint names), cells were plated (75,000/well in a 96-well plate) and then chemical samples added for 1 h before addition of activators, SEB and TSST-1 (20 ng/mL final concentration each). Cells were incubated for 90 h. Then, Alamar Blue (20 uL/well) (Invitrogen, Cat DAL1100) was added for 6 h, and the plates were read with a fluorescence microplate reader at 546/580 nm (excitation/emission). For PBMC proliferation, cells were plated and activated as above but incubated for only 16 h prior to addition of Alamar Blue. Plates were read after 6 h.
Regarding `O=C(O)C(F)(F)OC(F)(F)C(F)(F)OC(F)(F)C(F)(F)C(F)(F)C(F)(F)F`, the outcome was inactive.

Take `C=C1CC/C=C(\C)CC[C@@H]2[C@@H]1CC2(C)C`: the result was inactive.

On to `CC(C)Cc1ccc(C(C)C(=O)O)cc1` (stereo not given), for which the result was inactive.

`Nc1ccc(N)c([N+](=O)[O-])c1`: the outcome was inactive.

For `CCOC(=O)CCCCCCCCC(=O)OCC`, the result was inactive.

Consider `O=C(O)C(F)(F)C(F)(F)C(F)(F)C(F)(F)C(F)(F)C(F)(F)C(F)(F)C(F)F`, for which the result was inactive.

On to `CCCCCCCCCC(=O)OCC`, for which the result was inactive.

On to `NC(=O)c1c(Cl)cccc1Cl`, for which the result was inactive.

`O=S1(=O)CC(Cl)(Cl)C(Cl)(Cl)C1`: the concentration at half-maximal activity (AC50) was 0.515 µM (active).

`CC(C)(C)c1cccc(O)c1`: the outcome was inactive.

As to `CCOC(=O)C=Cc1ccccc1`, the outcome was inactive.

`c1ccc(Sc2ccccc2)cc1`: the result was inactive.

As to `C=C(F)C(=O)OC(C(F)(F)F)C(F)(F)F`, the result was inactive.

As for `COc1ccccc1NC(=O)CC(C)=O`, the outcome was inactive.

As to `CCCCCCCC1CCCC1=O` (stereo not given), the result was inactive.

Regarding `CC(=O)OC(C)(C)C1CC=C(C)CC1` (stereo not given), the result was inactive.

As for `CC(=O)OCC=C(C)CCC=C(C)CCC=C(C)C`, the AC50 is 30.3 µM (active).

For the compound `CC1=CC(C)C(C=O)C(C)C1` (stereo not given) (tested in a mixture with another compound), the result was inactive.

Take `c1ccc2c(c1)-c1ccc3ccc4cccc5cc-2c1c3c45`: the result was inactive.

Take `OCC(F)(OC(F)(F)C(F)(OC(F)(F)C(F)(F)C(F)(F)F)C(F)(F)F)C(F)(F)F` (stereo not given): the AC50 was 5.47 µM (active) and 5.77 µM (active).

With `O=C1OC2(c3ccc(O)cc3Oc3cc(O)ccc32)c2ccccc21`, the outcome was inactive.

`CC(=O)CCC=C(C)CCC=C(C)C`: the outcome was inactive.

With `C=C(C)C(=O)OCCC(F)(F)C(F)(F)C(F)(F)C(F)(F)C(F)(F)C(F)(F)C(F)(F)C(F)(F)F`, the outcome was inactive.

Turning to `CCC(=O)OCC=Cc1ccccc1`, the result was inactive.

Turning to `CCCCCCCCCCCCS`, the outcome was inactive.

Regarding `C=CC(=O)OCC(CO)(COC(=O)C=C)COC(=O)C=C`, the concentration at half-maximal activity (AC50) is 1.15 µM (active).

For `CC1(C)[C@H](C=C(Cl)Cl)[C@H]1C(=O)OCc1cccc(Oc2ccccc2)c1`, the result was inactive.

For `O=S(=O)(O)C(F)(F)C(F)(F)OC(F)(F)C(F)(F)F`, the result was inactive.

As to `OCCN1CCOCC1`, the result was inactive.

Turning to `CC=CC(=O)C1=C(C)C=CCC1(C)C`, the result was inactive.

(Values after PubChem BioAssay (EPA / NIEHS).)
